Values joined by “and” are separate entries in the source; they are usually repeats but may differ in a detail not shown here. Equal values may be shown once. Records with an inconclusive call do not appear. A structure can be active in one record and inactive in another. Active and inactive are the calls of the source. Calls follow the shape of the dose curve; as a rule, active = well fitted curve in the direction sought with a large enough effect in the repeat runs; inconclusive = weak or mixed curves; inactive = no such curve, though single readings can be large; an effect the other way counts as inactive or inconclusive.

The source of these data is PubChem BioAssay (Tox21).

Assay [1] in a line: qHTS RealTime-Glo MT Cell Viability Assay in HEK293 cells - 16 hour (AID 1224872). Also: nearly all actives have a fitted effect of over 50% in size. In a few lines:
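Reads taken at 0, 8, 16, 24, 32 and 40 h from the same wells. HEK293 cells (600/well) carried RealTime-Glo reagents from seeding, with compound added after a 5 h settle at 37 C.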
Background: Quantitative high-throughput screening tests each substance at several concentrations.

Assay [2] can be described thus: qHTS RealTime-Glo MT Cell Viability Assay in HEK293 cells - 40 hour (AID 1224874). Also: nearly all actives have a fitted effect of over 50% in size. Conditions: RealTime-Glo luminescence; max response: stronger effect = lower value. The method in brief:
(§1)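 600 HEK293 cells per well, dispensed already mixed with RealTime-Glo MT reagents. Compound dosing came 5 h later. The same wells were read for luminescence at 0, 8, 16, 24, 32 and 40 h of exposure at 37 C.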

Assay [3] in a line: A CellTox Green Cytotoxicity Assay to monitor cytotoxicity in HEK293 cells - 24 hour (AID 1224875). Also: nearly all actives have a fitted effect of over 45% in size. The method in brief:
(§2)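 Dead-cell fluorescence measured kinetically: asymmetric cyanine dye, HEK293, 600 cells/well, 5 h settle, 23 nL cpd/DMSO, 37 C, reads 0–40 h every 8 h.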

A short description of assay [4]: A CellTox Green Cytotoxicity Assay to monitor cytotoxicity in HepG2 cells - 16 hour (AID 1224876). Also: nearly all actives have a fitted effect of over 45% in size. In a few lines:
(§3)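 First, HepG2 cells (600/well) mixed with reagent were plated; second, after 5 h at 37 C they received compounds via pintool; third, fluorescence was measured at 0 h through 40 h at 8 h intervals.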

A short description of assay [5]: A CellTox Green Cytotoxicity Assay to monitor cytotoxicity in HepG2 cells - 24 hour (AID 1224878). Also: nearly all actives have a fitted effect of over 45% in size. In a few lines: as §3
Assay [6] can be described thus: A CellTox Green Cytotoxicity Assay to monitor cytotoxicity in HepG2 cells - 40 hour (AID 1224879). Also: nearly all actives have a fitted effect of over 40% in size. In a few lines:
as §3

A short description of assay [7]: qHTS RealTime-Glo MT Cell Viability Assay in HEK293 cells - 0 hour (AID 1224880). Also: nearly all actives have a fitted effect of over 45% in size. The method in brief:
as §1

Assay [8] can be described thus: A CellTox Green Cytotoxicity Assay to monitor cytotoxicity in HEK293 cells - 32 hour (AID 1224881). Also: nearly all actives have a fitted effect of over 40% in size. The method in brief: as §2
A short description of assay [9]: qHTS RealTime-Glo MT Cell Viability Assay in HepG2 cells - 8 hour (AID 1224873). Also: nearly all actives have a fitted effect of over 55% in size. The method in brief: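 Real-time viability: cells seeded at 600 per well together with NanoLuc and cell-permeant prosubstrate, compounds added after 5 h incubation. Luminescence tracked at 0, 8, 16, 24, 32 and 40 h of exposure.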
Assay [10] can be described thus: qHTS RealTime-Glo MT Cell Viability Assay in HepG2 cells - 32 hour (AID 1224877). Also: nearly all actives have a fitted effect of over 55% in size. The method in brief: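 HepG2 suspension premixed with RealTime-Glo reagents is plated at 600 cells per well and left 5 h at 37 C/5% CO2. Compounds in DMSO then go in, and bioluminescence reflecting viable cell number is recorded over 40 h.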
% is scaled to controls: 0 for no effect and ±100 for the full control effect; potency is read from the fitted curve at half-maximal effect.

Take `Cc1cc(C2(c3cc(C)c(O)cc3C)OS(=O)(=O)c3ccccc32)c(C)cc1O`: the Potency result in assay [1], in assay [3], in [4], in [5], in [6] and in assay [8] was “inactive” each time. In [2], the max response is -21.7% (inactive) and -18.4% (inactive). Also, the Potency in [7] was 27.5 µM (active) and 24.5 µM (active).
In the case of `CC1=CC(=O)c2ccccc2C1=O`, the Potency in assay [1] is 13.8 µM (active) and 23.9 µM (active); in assay [9], 38.9 µM (active); in [2], 15.5 µM (active); in assay [3], 24.5 µM (active) and 26.8 µM (active); in assay [4], 49 µM (active) and 26.8 µM (active); in [10], 49 µM (active). Besides, the Potency in assay [5] is 43.6 µM (active) and 26.8 µM (active); in assay [6] it was 43.6 µM (active) and 26.8 µM (active); in assay [8] it was 19.5 µM (active) and 26.8 µM (active).
In the case of `CC(C)(O)CCC(C)(C)O`, the Potency entry in [9], in assay [3], in assay [4], in [10], in assay [5] and in [6] was “inactive” in each case. Moreover, the Potency result in assay [7] and in [8] was “inactive” in each case. In addition, the max response in assay [2] was -3.66% (inactive).
In the case of `OCCN1CCNCC1`, the figures for the Potency in [1] and in [2] were 15.8 µM (active) and 7.9 µM (active), respectively. Besides, the Potency result in [9], in assay [3], in assay [4], in assay [10], in [5] and in assay [6] was “inactive” each time. Besides, the Potency result in assay [7] and in assay [8] was “inactive” in each case.
On to `CCCOC(=O)c1cc(O)c(O)c(O)c1`, for which the Potency entry in [9], in assay [3], in [4], in [10], in [5] and in assay [6] was “inactive” each time. In addition, the Potency entry in [7] and in assay [8] was “inactive” each time. Besides, the Potency in assay [2] was 48.7 µM (active) and 38.9 µM (active).
With `CCC(=O)/C=C/C1C(C)=CCCC1(C)C` (stereo not given), the Potency result in [1], in assay [9], in assay [4], in assay [10], in assay [5] and in assay [6] was “inactive” each time. Besides, in [7], the Potency result is “inactive”. Further, the max response in assay [2] is -21.5% (inactive) and 0.0714% (inactive). Further, the Potency in [8] was 49.1 µM (active) and inactive.
Take `COC(=O)[C@H]1[C@H]2C[C@@H]3c4[nH]c5cc(OC)ccc5c4CCN3C[C@H]2C[C@@H](OC(=O)c2cc(OC)c(OC)c(OC)c2)[C@@H]1OC`: the Potency in [1] is 4.89 µM (active) and 5.65 µM (active) and 4.77 µM (active); in assay [2] it was 4.36 µM (active) and 7.98 µM (active) and 8.49 µM (active); in assay [6] it was 43.6 µM (active) and 40 µM (active) and 23.9 µM (active). The Potency entry in assay [3], in assay [4], in [5], in assay [7] and in [8] was “inactive” each time.
With `CCCCCCCCCCCCc1ccccc1O`, the Potency entry in assay [9] was “inactive and 34.7 µM (active)”; in [2], 48.3 µM (active) and 49 µM (active); in assay [3], 43.1 µM (active) and 38.9 µM (active); in assay [4] it was “inactive and 21.9 µM (active)”; in [10] it was “inactive and 43.6 µM (active)”; in [5], 17.4 µM (active). Also, the Potency is 48.3 µM (active) and 21.9 µM (active) in assay [6]; 43.1 µM (active) and 38.9 µM (active) in assay [8]. The Potency result in [7] was “inactive”.
`O=C1OC2(c3ccc(O)cc3Oc3cc(O)ccc32)c2ccccc21`: the Potency result in assay [1], in assay [10] and in [7] was “inactive” throughout. Also, the max response in assay [2] is 12.3% (inactive) and -17.2% (inactive). The Potency is 692 nM (active) and 1.07 µM (active) in assay [3]; 616 nM (active) and 301 nM (active) in assay [4]; 616 nM (active) and 301 nM (active) in assay [5]; 616 nM (active) and 301 nM (active) in assay [6]; 692 nM (active) and 1.2 µM (active) in [8].
For `Cc1ccc(-c2cc(C(F)(F)F)nn2-c2ccc(S(N)(=O)=O)cc2)cc1`, the Potency in [9] is 48.8 µM (active) and 49 µM (active) and inactive; in [2] it was 21.8 µM (active) and 30.9 µM (active); in [4], 48.8 µM (active) and 43.6 µM (active); in assay [10] it was 49 µM (active) and inactive; in [5] it was 19.4 µM (active) and 49 µM (active); in assay [6], 48.8 µM (active) and 49 µM (active). In [8], the Potency was 49 µM (active) and inactive. The Potency entry in assay [3] and in assay [7] was “inactive” each time.
As for `N[C@@H]1CONC1=O`, the Potency entry in assay [1], in assay [9], in [3], in [10], in assay [7] and in assay [8] was “inactive” each time.
